Measured potencies and affinities stand elsewhere.
Each compound was assayed on Cryptococcus neoformans. Settings: Concentration 32 ug.mL-1; ASSAY_TEST Inhibition of Fungal Growth; detection method Resazurin; Absorption (OD600-OD570); plate type 384well; NBS; CORNING #3640.

Structure (SMILES)	Inhibition [%]
COc1cccc(-n2ccn3c(=O)n(Cc4ccc([N+](=O)[O-])cc4)nc3c2=O)c1	-8.87
COc1ccc(N(Cc2cccc(F)c2)S(=O)(=O)c2ccc3nncn3c2)cc1	-1.54
O=C(Cn1nc2c(SC3CCCCC3)nccn2c1=O)N1CCN(c2ccc(F)cc2)CC1	-4.89
CCc1ccc(N(Cc2cccc(F)c2)S(=O)(=O)c2cccn3c(CC)nnc23)cc1	-6.35
COc1cccc(Oc2nccn3c(=O)n(CC(=O)Nc4ccc(OC)c(OC)c4)nc23)c1	-6.14
CCCc1nnc2c(=O)n(CC(=O)Nc3ccc(C#N)cc3)c3ccccc3n12	-7.04
Cc1ccc(-n2ccn3c(SCC(=O)Nc4ccc5c(c4)OCCO5)nnc3c2=O)cc1C	-6.74
O=c1c2sccc2n2c(=O)n(Cc3cccc(C(F)(F)F)c3)nc2n1Cc1cccs1	-33.79
CCOC(=O)c1ccccc1NC(=O)Cn1nc2ccc(Sc3ccc(C)cc3)nn2c1=O	-9.49
COc1cccc(Sc2nc3ccccc3n3c(=O)n(CC(=O)Nc4ccccc4)nc23)c1	-26.53
O=C(Cn1nc2c3cc(-c4ccc(F)cc4)nn3ccn2c1=O)N1CCCc2ccccc21	-21.22
Cc1ccc(NC(=O)Cn2nc3ccc(SC(C)C)nn3c2=O)c(Cl)c1	-1.74
O=C(CSc1nnc2c(=O)n(-c3cccc(F)c3)ccn12)Nc1ccc(Br)cc1	-9.7
CCOc1ccc(-n2ccn3c(SCC(=O)Nc4ccc(C)c(C)c4)nnc3c2=O)cc1	-12.45
O=C(Cn1nc2ccc(Sc3ccccc3)nn2c1=O)N1CCN(c2ccc(F)cc2)CC1	-5.51
Cc1ccc(F)cc1NC(=O)CSc1nnc2ccc(C(=O)Nc3cccc(F)c3)cn12	-3.99
COc1ccc(NC(=O)Cn2nc3c(SC4CCCCC4)nccn3c2=O)cc1Cl	-22.74
CCc1ccccc1Sc1nccn2c(=O)n(CC(=O)Nc3cc(Cl)c(OC)cc3OC)nc12	-4.37
Cc1ccc(Sc2nccn3c(=O)n(CC(=O)Nc4ccccc4C)nc23)c(C)c1	-25.74
Cc1cccc(C)c1NC(=O)Cn1nc2c(Sc3cccc(F)c3)nccn2c1=O	-4.17

Structure (SMILES)	Inhibition [%]
COc1cccc(-n2ccn3c(SCC(=O)Nc4ccccc4F)nnc3c2=O)c1	-12.13
COc1ccc(-c2cc3c4nn(CC(=O)Nc5cc(C)ccc5C)c(=O)n4ccn3n2)cc1	-22.77
COc1ccc(N2CCN(C(=O)Cn3nc4c(Oc5ccccc5)nccn4c3=O)CC2)cc1	-7.66
O=C(NCc1ccccc1)c1ccc2nn(CC(=O)N3CCN(c4ccccc4F)CC3)c(=O)n2c1	-15.87
CCOc1ccc(-n2ccn3c(SCC(=O)c4ccccc4)nnc3c2=O)cc1	-3.51
CCc1cccc(NC(=O)Cn2nc3ccc(SC(C)C)nn3c2=O)c1	-12.08
COc1cccc(-n2ccn3c(SCC(=O)c4c[nH]c5ccccc45)nnc3c2=O)c1	-9.55
Cc1cc2nn(CC(=O)Nc3cc(F)ccc3F)c(=O)n2c(Nc2ccc(C)c(F)c2)n1	-8.46
O=C(Cn1nc2nc(Nc3ccc(F)cc3)ccn2c1=O)Nc1cc(F)ccc1F	-6.4
COc1ccc(C)cc1NC(=O)Cn1nc2ccc(SC(C)(C)C)nn2c1=O	-12.69
COC(=O)c1ccccc1NC(=O)Cn1nc2c3cc(-c4ccc(Cl)cc4)nn3ccn2c1=O	-15.71
COc1ccc(-c2cc3c4nn(CC(=O)Nc5cccc(OC)c5)c(=O)n4ccn3n2)cc1	-23.01
Cc1ccc(NC(=O)Cn2nc3c(N4CCOCC4)nc4ccccc4n3c2=O)cc1C	-25.03
Cc1cccc(-c2nc(CSc3nc4ccccc4n4c(C)nnc34)c(C)o2)c1	-23.71
CCOC(=O)c1cccc(NC(=O)Cn2nc3c4cc(-c5ccc(C)c(C)c5)nn4ccn3c2=O)c1	-17.02
Cn1c(=O)c2ccc(C(=O)NC3CCCCC3)cc2n2c(=O)n(Cc3cccc(C(F)(F)F)c3)nc12	-24.7
COc1cc(OC)c(NC(=O)Cn2nc3c4c5c(sc4ncn3c2=O)CC(C)CC5)cc1Cl (stereo not given)	-23.25
O=c1n(Cc2cccc(C(F)(F)F)c2)nc2ccc(S(=O)(=O)N3CCCC3)cn12	-10.53
CSc1cccc(NC(=O)Cn2nc3c(Sc4ccc(C)cc4C)nccn3c2=O)c1	-22
O=S(=O)(c1ccc2nncn2c1)N(Cc1cccc(F)c1)c1ccc2c(c1)OCCO2	-5.06
